Screens deposited in PubChem BioAssay by National Center for Advancing Translational Sciences (NCATS).
HCMV inh: qHTS Assay for inhibitors of the human cytomegalovirus (HCMV). HFF cells, HCMV-luciferase reporter, 72 h; active compounds read low. activity change, negative = inhibition, % at 57.5 µM. actives 4.5% (n = 410,000); in the data active = activity change below about -60%; inconclusive = no clear call, values can overlap the other calls; inactive = above about -39%
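Screen run at 2 compound doses on HFFs infected with reporter HCMV, MOI 1 PFU/cell. Luciferase activity from cell lysates at 72 h post infection gave inhibition relative to buffer-only and Salinomycin wells.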
Pf growth 48h: Primary qHTS for delayed death inhibitors of the malarial parasite plastid, 48 hour incubation; P. falciparum luciferase growth in erythrocytes, 48 h; Potency, µM (top dose mostly 28.7 µM), hits mostly inhibitors; actives 5.9% (n = 310,000)
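A one-generation exposure of luciferase-tagged malaria parasites in RPMI 1640/Albumax erythrocyte culture, 37 C and 5% CO2. Inhibition is inferred from decreased luminescence after adding detection reagent.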
Cycloheximide cs: Cycloheximide Counterscreen for Small Molecule Inhibitors of Shiga Toxin; cell reporter, cycloheximide protein synthesis inhibition counterscreen; max response, %; actives 12% (n = 300,000); AID 2314, 2010; in the data active = max response mostly above about 13%, no sharp cut-off; inactive = mostly below about 14%; also: read at 38.3 µM for the half of the compounds with a filed dose
Pf growth 96h: Primary qHTS for delayed death inhibitors of the malarial parasite plastid, 96 hour incubation | P. falciparum luciferase reporter growth, 96 h | Potency, µM (highest dose often 28.7 µM), most hits filed as inhibitors | actives 6.9% (n = 320,000) | AID 504834, 2011
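Parasite growth measured via integrated firefly luciferase reporter in P. falciparum. Infected erythrocytes at 2% hematocrit, 0.05% parasitemia final were treated 96 hours at 37 C under 5% CO2, and luminescence was read.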
Shiga toxin inh: A qHTS for Small Molecule Inhibitors of Shiga Toxin | AID 2315, 2010 | inhibition, % at 38.7 µM | Vero cells, Shiga toxin protein synthesis inhibition reporter | actives 9.2% (n = 290,000); in the data active = inhibition mostly above about 28%, no sharp cut-off; inactive = mostly below about 43%
Of the large screens only hits and unclear results are named; the others gave an inactive call. Only some compounds are listed: those with a hit (about 20% of all), similar ones and a draw of the others. Unless noted, calls follow the shape of the dose curve; as a rule, active = well fitted inhibition curve with a large enough effect; inconclusive = small, poorly fitted or top-dose-only effect, or another doubt; inactive = no such curve, though single readings can be large or run the other way.

O=C(c1ccccc1[N+](=O)[O-])n1cnc2ccccc21	none
O=C(Nc1nc2cc3c(cc2s1)OCO3)C1CCCCC1	Cycloheximide cs 89.2, Shiga toxin inh 108.3
ON=C(c1ccccc1)c1ccc2c3c(cccc13)CC2	HCMV inh -62 (no result: Pf growth 48h, Cycloheximide cs, Pf growth 96h, Shiga toxin inh)
CC(C)CC(=O)Nc1nc(-c2ccc(S(=O)(=O)N3CCOCC3)cc2)cs1	Pf growth 48h inconclusive, Pf growth 96h inconclusive
CC(=O)N1CCN(CC(=O)Nc2cc([N+](=O)[O-])ccc2Cl)CC1	none
N#CCCn1ccc(NC(=O)c2ccc(Cl)cc2)n1	none
COc1ccc(CC(=O)NCC(=O)N=Nc2c(O)[nH]c3ccccc23)cc1	none
NS(=O)(=O)c1cccc(NC(=O)CN2CCC(Cc3ccccc3)CC2)c1	HCMV inh inconclusive
Cn1c(SCC(=O)NC2CCCC2)nc2c(c1=O)SCC2	none
CCn1ncc(NC(=S)NCCc2ccccc2)c1C(N)=O	none
S=c1[nH]nc(C(c2ccccc2)C2CCCCC2)o1 (configuration not stated)	none
Cc1ccc(C(=O)NCCN2CCNC2=O)cc1	Cycloheximide cs 28, Shiga toxin inh 58
O=C(CC1CCCC1)Nc1ccc2c(c1)CCC2	Cycloheximide cs 29.1, Shiga toxin inh 50.8
O=C(Nc1ccc(-c2csnn2)cc1)C(Cl)(Cl)Cl	Pf growth 48h inconclusive, Cycloheximide cs 37, Pf growth 96h inconclusive, Shiga toxin inh 111
O=C(CSc1nc2c(oc3ccccc32)c(=O)n1-c1ccccc1)Nc1ccc(F)c(Cl)c1	none (no result: Pf growth 48h, Cycloheximide cs, Pf growth 96h, Shiga toxin inh)
COc1cccc(OC)c1C(=O)Nc1cccc(C(C)=O)c1	none
COCCN1CC(O)=C(c2nc3ccccc3c(=O)[nH]2)C1=N	Pf growth 48h inconclusive
CCOc1cc(CNC(=O)c2ccc3c(c2)nc2n3CCCCC2)ccc1OC	none (no result: Pf growth 48h, Cycloheximide cs, Pf growth 96h, Shiga toxin inh)
CC(=O)c1ccc(NC(=O)c2ccc(-n3cnnn3)cc2)cc1	Pf growth 48h inconclusive, Pf growth 96h inconclusive (no result: Cycloheximide cs, Shiga toxin inh)
O=C1CN(C(=O)CSc2nc3ccccc3c(=O)n2Cc2ccc(F)cc2)c2ccccc2N1	HCMV inh -64, Pf growth 48h 12µM, Pf growth 96h 2.6µM
CCOC(=O)CN(C(=O)CSc1nnc(CNc2ccc(F)cc2)n1CC)c1ccc(F)cc1	Pf growth 48h inconclusive (no result: Pf growth 96h)
Cc1cc(C)c(NC(=S)N(CCCN2CCOCC2)Cc2cccnc2)c(C)c1	Pf growth 96h inconclusive
CC1CCC(NC(=O)CC(NC(N)=O)c2ccccc2Cl)CC1 (configuration not stated)	Cycloheximide cs 31
COc1ccc(OCC(=O)c2c[nH]c3ccccc23)cc1	Cycloheximide cs 45, Shiga toxin inh 54
CC1CC(C)CN(S(=O)(=O)c2ccccc2[N+](=O)[O-])C1 (configuration not stated)	HCMV inh -72.2
Cc1ccc(-c2noc(-c3cc(-c4ccc(F)cc4)n[nH]3)n2)cc1	none (no result: Pf growth 48h, Cycloheximide cs, Pf growth 96h, Shiga toxin inh)
CC(=O)NCC(=O)OCC(=O)Nc1nc(-c2ccccc2)cs1	Cycloheximide cs 16.3, Shiga toxin inh 63.4
COc1cccc(Nc2nccc3[nH]c(-c4ccc(F)c(F)c4)nc23)c1	none (no result: Pf growth 48h, Cycloheximide cs, Pf growth 96h, Shiga toxin inh)
CCn1c(COc2ccc3c(c2)CCCC3)nnc1SCC(=O)Nc1ccc(C(=O)OC)cc1	Pf growth 96h 9.28µM
O=C(CSc1n[nH]c(-c2ccc(F)cc2)n1)NCc1ccccc1Cl	none (no result: Pf growth 48h, Cycloheximide cs, Pf growth 96h, Shiga toxin inh)
COc1ccc(/C=C2/SC(=S)N(CCC(=O)O)C2=O)cc1	none
O=C(COC(=O)c1cnccn1)c1ccc(C2CCCCC2)cc1	Pf growth 96h inconclusive
CCOC(=O)c1ccc(N2C(=O)c3n[nH]c(C)c3C2c2ccccn2)cc1 (configuration not stated)	none (no result: Pf growth 48h)
O=C1CCCC/C1=C\Nc1ccc(O)cc1	Pf growth 48h inconclusive, Cycloheximide cs 41, Shiga toxin inh 64 (no result: Pf growth 96h)
CCN(c1ccc(C)cc1C)S(=O)(=O)c1nnc(NC(=O)C(C)C)s1	HCMV inh -72.9, Pf growth 48h 13.1µM
Cc1cc(C)c(OCC(=O)Nc2ccccc2N2CCOCC2)c(C)c1	Pf growth 48h 12µM
O=C(NCCCN1CCOCC1)c1ccccc1N1C(=O)[C@@H]2Cc3c([nH]c4ccccc34)C(c3ccc(F)cc3)N2C1=O (some centres not stated)	Pf growth 48h 13µM, Pf growth 96h inconclusive
O=C(NCCc1ccccc1)c1c[nH]c2c(F)cccc2c1=O	Cycloheximide cs 23, Shiga toxin inh 29
Oc1ccc2ccc3[nH]cnc3c2c1	Pf growth 48h inconclusive, Cycloheximide cs 53, Shiga toxin inh 74
Cn1nnnc1Sc1ncnc2scc(-c3cc4ccccc4o3)c12	HCMV inh -99.7, Pf growth 48h 4.15µM, Pf growth 96h inconclusive (no result: Cycloheximide cs, Shiga toxin inh)
Cc1ccc(NC(=O)c2ccccc2)s1	Cycloheximide cs 39, Shiga toxin inh 100
Cc1ccc(Cl)c(OCC(=O)Nc2ccccc2C(=O)NC2CC2)c1	HCMV inh -100
CCN(CC)S(=O)(=O)c1cccc(C(=O)Nc2ccccc2C(=O)Nc2ccc(Cl)cc2)c1	none (no result: Pf growth 48h, Cycloheximide cs, Pf growth 96h, Shiga toxin inh)
CC(C)(C)N1C(=O)c2ccccc2NC(=O)N1Cc1ccc(Br)cc1	HCMV inh -64.9, Pf growth 96h 8.28µM (no result: Pf growth 48h)
O=c1nc2sc3ccccc3n2c(=O)n1-c1ccc(Cl)cc1	Pf growth 48h inconclusive, Cycloheximide cs 29
CC(C)(C)c1ccc(C(=O)O/N=C(\N)c2ccccc2)cc1	HCMV inh -93.9, Cycloheximide cs 59.9, Pf growth 96h inconclusive, Shiga toxin inh 74.2
O=C(NCCN1CCOCC1)c1ccc2c(c1)N(Cc1ccc(F)cc1)C(=O)c1ccccc1S2(=O)=O	Pf growth 48h inconclusive, Pf growth 96h inconclusive
O=c1[nH]c(=S)[nH]c(O)c1N=Nc1cc2c(cc1[N+](=O)[O-])OCO2	HCMV inh inconclusive
O=C(c1ccccc1Br)N1CCC(c2nc3ccccc3o2)CC1	none (no result: Pf growth 48h, Cycloheximide cs, Pf growth 96h, Shiga toxin inh)
CC(C)CC(C(=O)NCCc1ccccc1)N1Cc2ccccc2C1=O (configuration not stated)	none (no result: Pf growth 48h, Cycloheximide cs, Pf growth 96h, Shiga toxin inh)
CSCCC(NC(=O)c1ccco1)C(=O)N1CCN(C(c2ccccc2)c2ccccc2)CC1 (configuration not stated)	Pf growth 48h 8.28µM, Pf growth 96h 2.08µM (no result: Cycloheximide cs, Shiga toxin inh)
CCOc1ccc(C(=O)Nc2cccc(-c3nc4ccccc4[nH]3)c2C)cc1[N+](=O)[O-]	none
C/C(CC(=O)Nc1c(C)cc(C)cc1C)=N\NC(=O)c1cnccn1	Cycloheximide cs 49.9, Pf growth 96h inconclusive
O=C(OCC(=O)c1c[nH]c2ccccc12)c1ccc([N+](=O)[O-])s1	Pf growth 48h inconclusive, Cycloheximide cs 24, Pf growth 96h inconclusive
CC(c1ccccc1)N1CCn2c(nc3cc(NS(C)(=O)=O)ccc32)C1 (configuration not stated)	none
